30 compounds from PubChem BioAssay (EPA / NIEHS) can be followed below.

Some compounds were tested as several samples or in several runs, with calls that do not always agree. Active and inactive are the calls of the source. Rule for the calls: active = hit-call score of the fitted dose curve at least 0.9, where 1 is the maximum; inactive = score below 0.9.

Read-out in this test: Matrix Metallopeptidase 1 (MMP1), MMP1 (gene 4312)
Briefly: BSK_MyoF_MMP1: BioMAP Diversity Plus: MyoF Assay for Matrix Metallopeptidase 1 (MMP1) Biomarker Activity (AID 2284268). As to conditions: primary human lung fibroblasts. The method, then:
BSK_MyoF is a cell-based, multiplexed-readout assay that uses lung fibroblasts, […], with measurements taken at 24 hours after chemical dosing in a microplate: 96-well plate.BSK_MyoF_MMP1 is an assay component measured in the BSK_MyoF assay. It measures […] antibody related to regulation of gene expression using ELISA technology.Data from the assay component BSK_MyoF_MMP1 was analyzed at the endpoint, BSK_MyoF_MMP1, in the positive analysis fitting direction relative to DMSO as the negative control and baseline of activity. Using a type of binding reporter, gain or loss-of-signal activity can be used to understand protein changes. To generalize the intended target to other relatable targets, this assay endpoint is annotated to the 'protease' intended target family, where the subfamily is 'matrix metalloproteinase'.
The levels of cell surface (or secreted, indicated by the prefix "s") biomarker endpoints were measured by ELISA. Overt cytotoxicity to cells in confluent adherent cultures (all systems other than the BT system) was assessed by measuring total protein levels using sulforhodamine B (SRB) staining in parallel cultures at the time of biomarker measurements, indicated as SRB endpoints. For proliferation assays for adherent cell types, individual cell types are cultured at sub-confluence and relative cell numbers quantified by SRB staining at time points optimized for each system (48 h: 3C and CASM3C systems; 72 h: BT and HDF3CGF systems; 96 h: SAg system). SRB was performed by staining cells with 0.1% SRB after fixation with 10% TCA and reading wells at 560 nm.Viability and proliferation of PBMC (T cells) was quantified by Alamar Blue reduction for the SAg and BT systems. For PBMC viability (referred to as PBMC Cytotoxicity within the assay endpoint names), cells were plated (75,000/well in a 96-well plate) and then chemical samples added for 1 h before addition of activators, SEB and TSST-1 (20 ng/mL final concentration each). Cells were incubated for 90 h. Then, Alamar Blue (20 uL/well) (Invitrogen, Cat DAL1100) was added for 6 h, and the plates were read with a fluorescence microplate reader at 546/580 nm (excitation/emission). For PBMC proliferation, cells were plated and activated as above but incubated for only 16 h prior to addition of Alamar Blue. Plates were read after 6 h.
In the case of `O=[N+]([O-])C=Cc1ccccc1`, the result was inactive. Same read-out and setting: next, `C=CC(=O)OCC(CC)CCCC` (configuration not stated): “inactive”. For `O=c1[nH]c(Cl)c(Cl)cc1Cl`, the AC50 – broadly, the concentration at which the activity in the assay is half-maximal – is 20 µM (active). Take `CC1(C)[C@H](C(=O)O[C@H](C#N)c2cccc(Oc3ccccc3)c2)[C@@H]1C=C(Br)Br`: the outcome was inactive.

With `CC(C)(C)C(O)C(Oc1ccc(-c2ccccc2)cc1)n1cncn1` (configuration not stated), the AC50 was 30 µM (active). Consider `O=C1C(Cl)=C(Cl)C(=O)C(Cl)=C1Cl`, for which the outcome was inactive.

As to `CC(C)(c1cc(Cl)c(O)c(Cl)c1)c1cc(Cl)c(O)c(Cl)c1`, the outcome was inactive. On to `COC(C)(C)CCC[C@H](C)C/C=C/C(C)=C/C(=O)OC(C)C`, for which the AC50 was 26.9 µM (active). As to `CC(C)CCCCCCCOC(=O)c1ccccc1C(=O)OCCCCCCCC(C)C`, the outcome was inactive. Turning to `CCCCCCCCCCCC#N`, the AC50 was 33.7 µM (active). Consider `COCC(=O)N(c1c(C)cccc1C)N1CCOC1=O`, for which the outcome was inactive. As for `O=S(=O)(c1ccccc1)c1ccccc1`, the result was inactive.

In the case of `CC(=O)/C=C/c1ccccc1`, the result was inactive. Still for that read-out and setting: with `Nc1ccc(-c2ccc(N)c(N)c2)cc1N` the entry was “inactive”. Regarding `O=C1C=CC(=O)C=C1`, the outcome was inactive and the AC50 was 5.76 µM (active). Turning to `CC(C)CCCCCCCOP(=O)(Oc1ccccc1)Oc1ccccc1`, the AC50 is 5.17 µM (active).

As to `CCCOC(=O)c1ccccc1C(=O)OCCC`, the result was inactive. Take `O=C(O)CCCc1ccc(N(CCCl)CCCl)cc1`: the outcome was inactive and the AC50 was 30.6 µM (active).

Take `Cc1ccc(OP(=O)(Oc2ccc(C)cc2)Oc2ccc(C)cc2)cc1` (tested in a mixture with another compound): the concentration at half-maximal activity (AC50) was 27.6 µM (active). As to `O=c1c2ccccc2c(=O)c2c1cc(Cl)c1[nH]c3c([nH]c12)c(Cl)cc1c(=O)c2ccccc2c(=O)c13`, the result was inactive. `CCc1cc(C)cc(CC)c1-c1c(OC(=O)C(C)(C)C)n2n(c1=O)CCOCC2`: the result was inactive. For the compound `C=CCN(CC=C)C(=O)C(Cl)Cl`, the result was inactive. For `c1ccc(Nc2ccc3ccccc3c2)cc1`, the result was inactive. As to `Oc1cc(Cl)ccc1Cl`, the outcome was inactive. On to `CC(C)(C)C(=O)CCl`, for which the result was inactive.

For `CC(C)COP(=O)(OCC(C)C)OCC(C)C`, the result was inactive. The same measure, in the same setting: with `O=P1(NCCCl)OCCCN1CCCl` (configuration not stated) the entry was “inactive”; with `CNC(=O)Oc1cc(C)c(SC)c(C)c1`, “inactive”. Turning to `Clc1ccc(-c2ccccc2)cc1`, the outcome was inactive. Same read-out and setting: with `CCC(C)c1cc([N+](=O)[O-])cc([N+](=O)[O-])c1OC(=O)C=C(C)C` (configuration not stated) the entry was “inactive”.
